Measured values reported in PubChem BioAssay AID588453 (National Center for Advancing Translational Sciences (NCATS), 2011).
Among all 390,000 compounds or so, about 4,000 (1%) were called active. Inconclusive results (about 4%) are left out. The sample as a whole holds a higher share of actives than the screen did. Values without a mark were called inactive. Calls come from the whole dose curve; as a rule, active = well fitted inhibition curve with a large enough effect; inconclusive = small, poorly fitted or top-dose-only effect; inactive = no such curve, though single readings can be large or run the other way.

What follows are compounds tested against Thioredoxin reductase 1, cytoplasmic (Rattus norvegicus) (UniProt O89049) (assay: qHTS Assay for Inhibitors of Mammalian Selenoprotein Thioredoxin Reductase 1 (TrxR1): qHTS). Conditions: recombinant rTrxR1, NADPH fluorescence consumption, selenite substrate; series mostly up to 114 µM; activity change, negative = inhibition: at the top concentration.
Thioredoxin reductase 1, cytoplasmic (Rattus norvegicus), sequence (O89049 whole entry, looked up): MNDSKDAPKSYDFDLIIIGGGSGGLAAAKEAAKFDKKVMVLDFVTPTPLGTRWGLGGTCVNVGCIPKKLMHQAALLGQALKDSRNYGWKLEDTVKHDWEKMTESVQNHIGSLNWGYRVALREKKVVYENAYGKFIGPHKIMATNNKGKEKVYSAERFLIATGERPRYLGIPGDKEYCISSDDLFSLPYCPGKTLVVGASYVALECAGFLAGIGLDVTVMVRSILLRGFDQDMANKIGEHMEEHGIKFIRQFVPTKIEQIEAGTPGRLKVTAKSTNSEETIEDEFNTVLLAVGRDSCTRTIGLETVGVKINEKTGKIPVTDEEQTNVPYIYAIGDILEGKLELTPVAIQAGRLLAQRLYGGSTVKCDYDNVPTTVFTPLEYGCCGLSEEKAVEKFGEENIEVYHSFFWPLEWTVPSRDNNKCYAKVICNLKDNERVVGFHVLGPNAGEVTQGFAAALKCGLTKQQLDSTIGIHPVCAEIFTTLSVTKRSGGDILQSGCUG
Summary of the method: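 Rat TrxR1 (90 nM in the dispensed reagent) was pre-reduced with 400 uM NADPH for 5 min at room temperature, then incubated with compound for 15 min. After 400 uM selenite was added, NADPH fluorescence (Ex 340/Em 450 nm) was followed for 8 min.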
% is set by controls: 0 for no effect and ±100 for the full control effect; potency is the fitted concentration of half-maximal effect.
Note: nearly all actives have a fitted effect of over 65% in size.

Row | SMILES | activity change, negative = inhibition | Potency
1 | Cc1ccc(CN2CCC(n3nccc3NC(=O)CCCc3ccccc3)CC2)o1 |  | 70.8 µM (active)
2 | S=c1[nH]c(=S)c2n[nH]nc2[nH]1 |  | 15.8 µM (active)
3 | Cc1c(Cl)cccc1NC(=O)C1CCCN(c2ncnc3onc(C)c23)C1 (stereo unspecified) | 8.7% | 
4 | O=C(NCc1ccccn1)[C@]1(C(F)(F)F)C[C@H](CCc2ccccc2)CCCO1 | 6.98% | 
5 | CCCCCCCNc1ccc(/C=C/c2ccnc3ccccc23)cc1 | 16.1% | 
6 | CCN(c1ccc(Cl)cc1)S(=O)(=O)c1nnc(NC(=O)c2ccco2)s1 | 1.56% | 
7 | O=C1c2ccccc2C(=O)N1c1ccc(S(=O)(=O)N2CCOCC2)c2ccccc12 | 5.9% | 
8 | COC(=O)C(CC(C)C)NS(=O)(=O)c1cc(Br)ccc1Br (stereo unspecified) | 4.6% | 
9 | COc1ccc(-c2nc(CS(=O)CC(=O)NCc3cccnc3)c(C)o2)cc1OC (stereo unspecified) | -62% | 
10 | COc1ccc(CCC(=O)NCCc2csc(-c3ccc(Cl)cc3)n2)cc1 | 7.28% [at 57.1 µM] | 
11 | CN(C)c1cccc2ccccc12 | -16.8% | 
12 | CC1CCCN(c2cc3c(cc2F)c(=O)c(S(=O)(=O)c2cccc(Cl)c2)cn3Cc2ccccc2)C1 (stereo unspecified) | 20.8% | 
13 | COc1ccc(N2C(=O)CC(Sc3n[nH]c(-c4ccc(C)cc4)n3)C2=O)cc1 (stereo unspecified) |  | 5.01 µM (active)
14 | C/C(=N/Nc1nc(-c2ccccc2)c(CC(=O)O)s1)c1ccccc1 |  | 5.62 µM (active)
15 | CC(=O)Nc1ccc(NC(=O)CSc2nnc3c4cc(Br)ccc4n(C)c3n2)cc1 | 23.3% | 
16 | O=S(=O)(c1ccccc1)c1nc(Cc2ccccc2)oc1N1CCOCC1 |  | 1.58 µM (active)
17 | COc1cccc(C(=O)NC(=O)Nc2ccc(-c3cc(C(F)(F)F)nn3-c3ccccc3)cc2)c1 | -9.56% | 
18 | Cc1ccc(-c2nn(-c3ccccc3)cc2CN(Cc2ccccc2)C(=O)CCC(=O)O)o1 |  | 39.8 µM (active)
19 | O=C(c1ccc(Oc2ccc(Cl)cc2)c([N+](=O)[O-])c1)N1CCCC1 | 14.8% | 
20 | O=C(Nc1ccc(Br)cc1)c1ccc(Br)c(S(=O)(=O)NCc2ccccc2)c1 | 13.6% [at 57.1 µM] | 
21 | NC(=O)CC[C@@H]1NC(=O)[C@H](CO)NC(=O)c2cc([N+](=O)[O-])cc(I)c2NCC[C@@H](C(N)=O)NC1=O |  | 70.8 µM (active)
22 | COc1ccc(-c2nc(CN3CCN(c4ncccn4)CC3)c(C)o2)cc1C | 24.7% [at 57.1 µM] | 
23 | O=C(O)C1CC(=O)N(Cc2cccnc2)C1 (stereo unspecified) | -3.09% | 
24 | Cc1ccc(C)n1-c1nnc(N2CCC(C(=O)NCc3ccc(F)cc3)CC2)s1 | -27.1% | 
25 | CC(C)(C)c1cc(CN2CCN(CCC#N)CC2)cc(C(C)(C)C)c1O |  | 4.47 µM (active)
26 | CCn1cc(CN2CCC(n3nccc3NC(=O)CCCc3ccccc3)CC2)c(C)n1 | 18.4% | 

Row | SMILES | activity change, negative = inhibition | Potency
27 | O=C(NCC(c1cccnc1)N1CCc2ccccc21)c1cccc(C(F)(F)F)c1 (stereo unspecified) | -5.37% | 
28 | O=C(Nc1nc(-c2ccco2)c(-c2ccco2)s1)c1ccco1 |  | 28.2 µM (active)
29 | CCS(=O)(=O)c1ncc(N(Cc2ccc(F)cc2)Cc2ccco2)c(C(=O)Nc2cc(C)ccc2C)n1 | 27.3% | 
30 | CCc1ccccc1NS(=O)(=O)c1ccc2nc(-c3ccccc3)[nH]c2c1 | 10.8% | 
31 | COCCCn1c(-c2cccs2)nc2nc3ccccc3nc21 | 182% | 
32 | CCOC(=O)c1c(C)oc2nc(C)nc(N(CC(C)C)CC(C)C)c12 | -7.59% | 
33 | CC(CCc1ccccc1)NC(=O)c1cnc(Cl)c(Cl)c1 (stereo unspecified) | 32.7% | 
34 | COc1ccc(C(=O)COC(=O)CCCC(=O)Nc2cc(C(F)(F)F)ccc2Cl)cc1 | -7.49% | 
35 | Cn1c(=O)c(C(=O)O)nn(-c2ccccc2)c1=O | 2.12% | 
36 | CCCOc1ccc(C(=O)Nc2ccc3oc(-c4cccc(Cl)c4Cl)nc3c2)cc1 | 37.6% | 
37 | Cc1ccc(C)c(OCC(=O)Nc2sc3c(c2C#N)CCCC3)c1C | -9.89% | 
38 | COc1ccc(N2CCN(C(=O)CSCc3nc(-c4ccccc4Cl)oc3C)CC2)cc1 | 7.44% | 
39 | CCOC(=O)c1cnc2nc(SCc3ccccc3Cl)[nH]n2c1=O | 16.8% | 
40 | O=C(Cn1c(=O)n(-c2ccc(F)cc2)c(=O)c2sc3ccccc3c21)NC1CCCC1 | 12.1% | 
41 | CC(C)(C)OC(=O)N1CCC(c2c(C(=O)NCCc3ccsc3)cnn2-c2ccc(F)cc2F)CC1 | 19% | 
42 | CCc1ccc(N(CC)C(=O)CCn2cnc3onc(-c4ccc(F)cc4)c3c2=O)cc1 | 9.72% | 
43 | CN1CCN(C2(CNC(=O)COc3ccc(C(C)(C)C)cc3)CCCCC2)CC1 | 18.5% | 
44 | COc1ccc(-c2nc(=N)sn2-c2ccccc2)cc1 | -21.3% | 
45 | Fc1ccc(-c2ccc(-c3nn4c(-c5ccco5)nnc4s3)o2)cc1 |  | 35.5 µM (active)
46 | COc1ccc(CCNC(=O)Cn2c(=O)n(-c3ccccc3)c(=O)c3c(C)c(C)sc32)cc1OC | 7.56% | 
47 | COc1cccc(OCCn2c(-c3ccc(Br)cc3)nc3ccccc3c2=O)c1 | 19.9% | 
48 | CC(CCCc1ccccc1)NC(=O)c1nn(-c2ccc(Cl)cc2)nc1CO (stereo unspecified) | 15% | 
49 | CC1(C)CC(=O)C=C(NCc2ccncc2)C1 | -12.2% [at 57.1 µM] | 
50 | CCOC(=O)c1c(C)oc2nc(C)nc(Nc3ccc(CC)cc3)c12 | 38.5% | 
51 | Cc1ccc(CNS(=O)(=O)c2ccc(-c3cc(C(F)(F)F)on3)s2)cc1 | 14.4% [at 57.1 µM] | 
52 | C/C=C\C=C\C(=O)N1CC2(CC(c3cccc(NC(=O)/C(C)=C\C)c3)=NO2)C[C@H]1C(N)=O (stereo partly specified) |  | 50.1 µM (active)

Row | SMILES | activity change, negative = inhibition | Potency
53 | CN1C(=O)c2ccccc2Sc2ccc(NC(=O)Cc3ccc(Cl)cc3)cc21 | -21.1% [at 57.1 µM] | 
54 | CCCC(NC(=O)c1ccco1)c1nc2ccccc2[nH]1 (stereo unspecified) | -19% | 
55 | O=C(Cn1c[n+](CC(=O)c2ccc([N+](=O)[O-])cc2)cn1)c1ccc([N+](=O)[O-])cc1 | -30.7% | 
56 | N#CCCN1CCN(S(=O)(=O)c2ccc(S(=O)(=O)N3CCCC3)cc2)CC1 | 19.7% [at 57.1 µM] | 
57 | Cc1csc(NC(=S)Nc2cccc(Cl)c2)n1 |  | 14.1 µM (active)
58 | Cc1ccccc1OCC(=O)Nc1c(C(=O)Nc2ccccc2F)oc2ccccc12 | 17.9% | 
59 | Cc1cc(NC(=O)CSc2nc(=O)cc(N)n2-c2ccc(F)cc2)no1 | 8.12% | 
60 | COc1cccc(CNC(=O)CCc2nc(-c3ccc(C)cc3)no2)c1 | 7.09% | 
61 | O=C(NCc1ccccc1)C(=O)NCC(c1ccco1)S(=O)(=O)c1ccc(Cl)cc1 (stereo unspecified) | 3.23% [at 57.1 µM] | 
62 | NC(=O)CSc1oc(-c2cccs2)nc1S(=O)(=O)c1ccccc1 | 7.07% [at 57.1 µM] | 
63 | Cc1cccc(CN2Cc3cccc4c3[C@H](C=CC4)CC2=S)c1 | -7.23% | 
64 | O=[N+]([O-])c1cc(S(=O)(=O)CCCN2CCOCC2)ccc1F |  | 11.2 µM (active)
65 | Cc1ccc(NC(=O)C(=O)NCC(c2cccnc2)N2CCOCC2)cc1 (stereo unspecified) | 7.14% | 
66 | COc1ccc(NC(=O)COCc2cc(-c3ccco3)on2)cc1 | 23.4% [at 57.1 µM] | 
67 | O=C(O)c1ccccc1NC(=S)NC(NC(=O)c1ccccc1[N+](=O)[O-])C(Cl)(Cl)Cl (stereo unspecified) | -0.421% | 
68 | COc1ccc(S(=O)(=O)NCC(c2ccc(N(C)C)cc2)N2CCCC2)cc1 (stereo unspecified) | 11.6% [at 57.1 µM] | 
69 | NC1CCN(O)C1=O (stereo unspecified) | -13.1% [at 57.1 µM] | 
70 | Cc1scc(C(=O)NNC(=S)NCC(C)C)c1C | 5.78% | 
71 | CCOC(=O)c1[nH]c(C)c(CCC(=O)N2CCN(c3ccccc3)CC2)c1C | 16% [at 57.1 µM] | 
72 | Cc1ccc(C)c(Cn2c(C)c(CNCc3ccc(F)cc3)c(C(=O)O)c2C)c1 | 20.8% | 
73 | Cc1noc(/C=C/N(C)C)c1S(=O)(=O)N1CCCC(C(=O)Nc2cccc(F)c2)C1 (stereo unspecified) | 0.96% | 
74 | Cn1c(=O)cc(OCC(=O)N2CCN(c3ccccc3)CC2)c2ccccc21 | 20.6% | 
75 | CCOc1ccc(N2C(=O)CC(N(O)c3ccccc3)C2=O)cc1 (stereo unspecified) |  | 12.6 µM (active)
76 | COCOc1cc(O)c(C(=O)/C=C/c2ccc(OCOC)c(OCOC)c2)c(OCOC)c1 | -3.29% | 
77 | COc1ccc(CCNc2nc(-c3ccc(F)cc3)cc(C(F)(F)F)n2)cc1OC | 59% | 
78 | Cc1nnc(SCc2cc(=O)[nH]c(N3CCN(Cc4ccccc4)CC3)n2)s1 | 14.8% [at 57.1 µM] | 

Row | SMILES | activity change, negative = inhibition | Potency
79 | O=C(NC(=S)Nc1ccc(Br)cc1F)C1CCCCC1 | 11% [at 57.1 µM] | 
80 | COc1ccc(-c2cc(C(F)(F)F)nc(S(C)(=O)=O)n2)cc1OC |  | 17.8 µM (active)
81 | CC(/C=C/c1ccco1)=N/NC(=O)C1COc2ccccc2O1 (stereo unspecified) |  | 56.2 µM (active)
82 | COC(=O)c1ccccc1NC(=O)Cc1ccccc1OC | -5.24% | 
83 | CC/C=C/C(=O)N1CC2(CC(c3cccc(NC(=O)CC)c3)=NO2)C[C@H]1C(N)=O (stereo partly specified) | -13.2% [at 57.1 µM] | 
84 | CCOc1cccc(CC(=O)N2CCc3c([nH]c4ccccc34)C2c2ccc(F)cc2)c1OCC (stereo unspecified) | 38.1% [at 57.1 µM] | 
85 | CCOc1ccc(N2C(=O)CN(c3cccc4ccccc34)C2=S)cc1 | 14.6% [at 57.1 µM] | 
86 | O=C(Nc1cccnc1)c1cc2cc(Br)ccc2oc1=O | -6.18% [at 57.1 µM] | 
87 | COc1cccc(C2C(C(=O)Nc3ccc(C)cc3C)=C(C)Nc3c(C(=O)Nc4ccccc4)cnn32)c1 (stereo unspecified) | 2.63% | 
88 | Cc1ccc(-c2nc(CS(=O)CC(=O)N3CCN(c4ncccn4)CC3)c(C)o2)cc1 (stereo unspecified) |  | 10 µM (active)
89 | COc1ccc(Cl)cc1NC(=O)CCn1c(=O)c2cccn2c2ccccc21 | 13.6% | 
90 | Cc1ccc(NC(=O)c2nc(S(=O)(=O)Cc3cccc(C)c3)ncc2Cl)cc1 |  | 1.78 µM (active)
91 | CCOc1ccc(-n2c(C)nc3c(cnn3-c3ccc(C)cc3)c2=O)cc1 | -0.644% | 
92 | COc1ccc(Cn2c(=O)n(-c3ccccc3C)c(=O)c3c4c(sc32)CN(C(C)=O)CC4)cc1 | 2.71% | 
93 | COc1cccc(C2CC(c3ccccc3)=NN2S(=O)(=O)c2ccccc2)c1OC (stereo unspecified) | 28.7% [at 57.1 µM] | 
94 | COc1ccc(OC)c(NC(=O)Cn2c(=O)n(Cc3ccccc3)c(=O)c3ccccc32)c1 | 23.8% | 
95 | Cc1ccc(Cl)cc1NC(=O)CCC(=O)N1CC(C)Sc2ccccc21 (stereo unspecified) | 1.51% | 
96 | CCCCC(=O)Nc1nnc(S(=O)(=O)N(C)Cc2ccco2)s1 |  | 44.7 µM (active)
97 | CCOC(=O)c1c(-c2ccc(C)cc2C)csc1NC(=O)CSc1nnnn1C | -2.88% | 
98 | COc1ccc2c(c1OC)C(=O)OC2Nc1nc(-c2ccccc2)cs1 (stereo unspecified) |  | 4.47 µM (active)
99 | c1ccc(-c2nccc(-c3ccc(-n4cnc5ccccc54)cc3)n2)nc1 | -11.2% | 
100 | Nc1ccccc1SC(C[N+](=O)[O-])c1ccccc1 (stereo unspecified) |  | 7.94 µM (active)
101 | COc1ccc(-c2onc(C)c2C)cc1S(=O)(=O)NCCc1ccccc1 | 9.73% [at 57.1 µM] | 
